Source: PubChem (National Center for Advancing Translational Sciences (NCATS))
A selection: hits, their analogues and other compounds. The true share with any hit is near 3%.
KDM5B inh: blocks human KDM5B histone demethylase activity; Q9UGL1; KDM5B demethylase, FDH-coupled NADH fluorescence (FDH is formaldehyde dehydrogenase); Potency, µM (highest dose often 57.7 µM), actives largely listed as inhibitors; 220,000 tested, 2.6% active; further: potency means the concentration at half of the fitted maximal effect; 0% is about no effect; nearly all actives have a fitted effect of over 70% in size
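Compound dilutions met 200 nM (final) KDM5BΔAP for 10 min at room temperature before substrate addition. The substrate mix held 12.5 µM H3K4me3 with cofactors 25 µM α-ketoglutarate and 50 µM Fe²⁺. NADH signal gain over 30 min defined activity.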
SNCA expr inh: inhibitors of alpha-synuclein (SNCA) gene expression; HEK-293 SNCA-luciferase knock-in, luminescence, 24 h; Potency, µM (highest dose often 57.2 µM), for inactives: top-dose activity change, negative = inhibition, actives largely listed as inhibitors; 140,000 tested, 0.17% active;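 further: potency means the concentration at half of the fitted maximal effect; plate controls were DMSO cells for no effect and cell-free wells for full effect; nearly all actives have a fitted effect of over 45% in size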
SNCA viab count: counter-screen for SNCA expression inhibitors: cell viability; HEK-293-SNCA-luc viability, GF-AFC fluorescence, 24 h; Potency, µM (highest dose often 57.1 µM), for the others: at the top dose activity change, negative = cytotoxicity, usual class: cytotoxic; 150,000 tested, 0.12% active; AID 1671193;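 further: potency means the concentration at half of the fitted maximal effect; 0% = DMSO-treated cells and -100% = medium-only wells without cells; nearly all actives have a fitted effect of over 30% in size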
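Cytotoxicity counterscreen: after 24 h compound treatment of genome-edited SNCA-luciferase HEK-293 cells, live-cell protease substrate GF-AFC read by fluorescence after 30 min; activity scaled between DMSO (0%) and medium-only (-100%), curves Hill-fitted.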
IP6K1 inh: inhibitors of human IP6K1; 140,000 tested, 0.81% active; activity change, % (series mostly up to about 58 µM); Q92551; IP6K1 kinase, ADP-Glo luminescence, 2 h; hits give low values; in the data active means activity change below about -25%; further: on the % scale 0 is the no-effect control and ±100 the full control effect
Target sequence (Q92551 whole entry, looked up): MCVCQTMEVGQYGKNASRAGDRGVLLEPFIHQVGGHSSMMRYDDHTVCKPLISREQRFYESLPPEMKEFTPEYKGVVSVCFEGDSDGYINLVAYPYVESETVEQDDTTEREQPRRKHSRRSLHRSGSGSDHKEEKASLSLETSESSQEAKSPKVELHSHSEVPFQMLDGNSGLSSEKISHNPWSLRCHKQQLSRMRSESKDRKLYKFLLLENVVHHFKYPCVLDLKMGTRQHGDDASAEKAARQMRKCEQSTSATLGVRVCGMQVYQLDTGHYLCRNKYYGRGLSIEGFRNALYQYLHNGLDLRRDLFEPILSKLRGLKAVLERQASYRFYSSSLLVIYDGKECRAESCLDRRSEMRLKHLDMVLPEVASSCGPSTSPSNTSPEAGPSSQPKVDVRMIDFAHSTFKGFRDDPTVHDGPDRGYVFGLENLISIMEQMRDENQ
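ADP-Glo luminescence measures ADP made by human IP6K1 during a 2 h RT reaction with ATP/IP6 (mix at 1.3 mM/130 uM); top library doses 57.5 and 19.1 uM final.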
Numbers without * were called inactive; i = inactive; ? = inconclusive; . = no result shown; ! = repeats disagree; [ ] = another dose, or the depositor's remark. Unless noted, the call rests on the fitted dose curve; in most records, active means well fitted curve in the direction sought with a large enough effect; inconclusive means small, poorly fitted or top-dose-only effect, or another doubt; inactive means no such curve, though single readings can be large; an effect the other way counts as inactive or inconclusive.

SMILES	KDM5B inh	SNCA expr inh	SNCA viab count	IP6K1 inh
CCOc1ccc(C2Cn3nnc(-c4nc(-c5ccccc5OC)no4)c3CO2)cc1 (stereo not given)	?	-14%	6%	-7
O=C(NC1CCCC1)c1cc(C2CC2)nc2onc(C3CCNC3)c12 (stereo not given)	?	39%	3%	7
CCc1cccc(C)c1Nc1c(-c2ccc(N(C)C)cc2)nc2cnccn12	?	-25%	?	-10
CCOc1nccn2c(-c3ccc(CN4CCNC(=O)C4)cc3)cnc12	35µM*	21%[87.6 µM]	-3%[87.6 µM]	-12
O=C(c1cc(-c2cccs2)[nH]n1)N1CCc2c(nc3cc(-c4ccccc4)[nH]n3c2=O)C1	32µM*	-5%	3%	37
COc1ccc(N2C(=O)C3(CCCCC3)C2C(=O)NCCN2CCc3ccccc3C2)cc1 (stereo not given)	25µM*	4%	-15%	-13
COc1ccc(-c2nc(N3CCOCC3)cc3c2CN(Cc2ccccc2)C3=O)cn1	35µM*	35%[87.6 µM]	1%[87.6 µM]	11
CC(=O)NC1(C)CCN(Cc2cccc(-c3cccc4ncccc34)c2)C1 (stereo not given)	40µM*	29%[87.6 µM]	5%[87.6 µM]	-3
CN1CCN(c2ccc(-c3cccc(N)c3)nn2)CC1	i	22µM*	-5%	-10
Cc1noc(CN2CCc3nc(-c4ccc(F)cc4F)[nH]c3C2)n1	32µM*	14%	-18%	0
COC[C@@H]1CN(c2ncccn2)C[C@H]1C(=O)NCc1ccccn1	14µM*	25%	-15%	7
O=C(c1ccccc1Cl)N1CCC(C(=O)N2CCC(c3ccccc3)CC2)CC1	.	18%	-11%	16
Cc1noc([C@@H](C)NC(=O)Nc2ccc(Cl)cc2)c1C(=O)O	40µM*	130%[87.6 µM]	7%[87.6 µM]	-25
COc1ccc2c(c1)CN(Cc1ccccc1)C(=O)CCN2C(=O)C1CCC1	.	.	.	-4
Cn1c(=O)c2ccnn2c2ccc(C(=O)NCCN3CCC(N4CCCCC4)CC3)cc21	28µM*	16%	2%	1
C=C(C)CNC(=O)CC1COc2ccc(C(=O)NCCOC)cc2N1C (stereo not given)	?	6%	-3%	1
Cc1cccc(-c2[nH]c(C(C)(C)C)nc2-c2ccc3c(c2)OCO3)n1	.	-31%	-16%	.
COc1ccc(C(=O)Nc2ccc(-c3noc([C@@H]4CCCN4CCCc4ccccc4)n3)cn2)cc1	25µM*	10%	-16%	12
CN(C)CCNC(=O)c1ccc2c(c1)C1(CCN(CC3CC3)C1)CN2Cc1ccccc1 (stereo not given)	35µM*	?	-23%[87.6 µM]	-4
COc1cccc(CN2CCNc3cnc(Nc4ccccc4)cc3C2)c1	35µM*	-16%[87.6 µM]	-3%[87.6 µM]	-6
COc1cccc(CC(=O)NC2CCN(c3cc(-c4cccs4)[nH]n3)C2)c1 (stereo not given)	28µM*	0%	-5%	-9
COCCNC(=O)c1nc(-c2ccc(OC)cc2)c2ccccn12	89µM*	39%	0%	-8
Cc1ccc([S+](=O)([O-])N2CCN(c3ccc4nnc(C)n4n3)CC2)cc1	.	.	.	6
Cn1ccc2c(C(=O)NCC3CCC(=O)N3)nc(-c3ccccc3)cc21 (stereo not given)	i	?	3%[87.6 µM]	10
COc1ccc(-c2nc(C)nc3c2CN(C(=O)Nc2ccccc2)CC3)cc1	.	12%	7%	-5
SMILES	KDM5B inh	SNCA expr inh	SNCA viab count	IP6K1 inh
O=C(Nc1cccc(F)c1)N1Cc2[nH]cnc2C[C@H]1c1nc(-c2ccc3c(c2)OCO3)no1	?	?	-27%	12
O=C(c1ccc2oc(-c3ccc(C(F)(F)F)cc3)nc2c1)N1CCOCC1	i	47%	4%	1
Brc1ccc(-c2ccnc3ncnn23)s1	i	38%	-3%	-4
CC(C(=O)c1ccc(Cl)cc1)C1(O)C(=O)Nc2ccc(Br)cc21 (stereo not given)	i	.	.	.
O=c1[nH]nc(Sc2ncc([N+](=O)[O-])s2)n1-c1ccc2c(c1)OCCO2	.	?	24µM*	.
C=CCNC(=O)C(NC(=O)c1cccc(OC)c1)C1CCN(C(=O)c2ccc(F)cc2)CC1 (stereo not given)	i	-6%	5%	7
O=C(Nc1ccccc1)N1CCc2c(c3ccccc3n2CC2CC2)C1	32µM*	14%	-17%	-2
COc1cccc(-c2cc(C(=O)NCc3ccccn3)c3cnn(C)c3n2)c1	.	.	.	4
CCN(CC)C(=O)CCc1c(C)nn(-c2cccc(C)c2)c1Oc1ccc(F)cc1F	i	-14%	1%	-3
CN1CC(=O)N(C2CCCC2)Cc2c(NCc3cccc(Cl)c3)ncnc21	.	18%	-9%	6
Cn1c(=O)c2ccnn2c2ccc(C(=O)NCC3CCN(Cc4ccccc4F)CC3)cc21	32µM*	-6%	3%	6
COc1ccc(NC(=O)c2ccc3c(c2)NC(C)(COc2ccccc2)CO3)cc1OC (stereo not given)	32µM*	-20%[87.6 µM]	-19%[87.6 µM]	7
C[S+](=O)([O-])c1ccc(-c2nc(C(=O)NCCc3ccc(Cl)cc3)n3ccncc23)cc1	79µM*	-14%	5%	-6
CC(C)CCN(C(=O)CN(C)c1ccccc1)c1c(N)n(Cc2ccccc2)c(=O)[nH]c1=O	i	.	.	.
Cc1cccc(OC[C@H]2C[C@@H](NC(=O)c3ccccc3)[C@H](O)[C@@H]2O)n1	35µM*	-4%[87.6 µM]	2%[87.6 µM]	5
CCOc1ccc(CCNC(=O)c2cn(C)c3ccc(S(=O)(=O)N4CCCCC4)cc3c2=O)cc1OCC	?	23%	-2%	-27*
Cc1nnc(SCC(=O)N(C)CCOc2ccc(Cl)cc2)n1Cc1ccccc1	i	.	.	.
COc1ccc(-c2ccnc3nc(C(C)C)nn23)c(F)c1	i	4%	-6%	1
Cn1cc(NC(=O)C2CC(=O)N(c3n[nH]c4cccc(F)c34)C2)cn1 (stereo not given)	i	-31%	5%	7
Cc1cc2c(-c3cccnc3)nc(-c3c(C)noc3C)cc2[nH]1	28µM*	75%[87.6 µM]	-22%[87.6 µM]	-15
COc1cccc(Nc2cnc3ccc(-c4ccc(OC)c(OC)c4)nn23)c1	i	-7%[87.6 µM]	-18%[87.6 µM]	-9
O=C(c1ccc2ccccc2n1)N1CCC(Cc2ccc(CN3CCOCC3)cc2)CC1	.	9%	-24%	16
O=C(NCCc1ccc(Cl)cc1)C1CCCN(Cc2cccc(-c3ccsc3)c2)C1 (stereo not given)	.	.	.	-5
CC(NC(=O)COc1ccccc1)C(=O)N1CCN(c2ccc(F)cc2)CC1 (stereo not given)	i	.	.	.
O=C(Cc1c[nH]c2ncc(-c3ccccc3C(F)(F)F)cc12)NCc1cccnc1	?	-10%[87.6 µM]	-9%[87.6 µM]	-18
COc1ccccc1-c1cccc(C(=O)N2CCN(C(=O)c3ccc(Cl)cc3)CC2)c1	.	?	-4%[12.5 µM]	9
CSc1ccc(CNC(=O)c2cc3c(=O)[nH]c(C)cn3n2)cc1	i	196%	12%	-14
c1cnc2nc(C3CCCN3)[nH]c2c1 (stereo not given)	13µM*!	11%[87.6 µM]	-6%[87.6 µM]	22
Cc1cc(-c2cc3c(ccn3C(C)C)c(C(=O)NCc3c(C)cc(C)[nH]c3=O)n2)ccn1	i	-5%[87.6 µM]	-19%[87.6 µM]	14
CCN1CC(C(=O)N2CCN(Cc3cc(OC)ccc3OC)CC2)CC1=O (stereo not given)	i	1%	-7%	-8
